Experimental data reported in PubChem BioAssay.
Results filed as inconclusive are left out.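 Rule for the calls, unless noted: active = cell viability at or below a set limit in both duplicate runs, the limit being the all-compound median minus 4 SD (cut at about 23% in these data, passing the limit was not always enough); inconclusive = no clear call, values can overlap the other calls; inactive = the rest.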

Assays:
[1] = S. cerevisiae growth inhibition in permissive medium (OD615), pilot counter-assay for S. cerevisiae lifespan shortening project, permissive growth control (AID 705;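 active = growth inhibition above 25% in both replicates, a cutoff set 3 SD above the mean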); conditions: OD615, 24 h, at 10 µM, active compounds read high
[2] = S. cerevisiae growth inhibition in restrictive medium, OD615, pilot screen, restrictive growth control, yeast lifespan reduction project (AID 706;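 active = growth inhibition above a set limit, 3 SD over mean compound inhibition, in both replicates, cut at about 43% in these data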;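 note: modified DeaD lifespan yeast strain shifted to restrictive glucose medium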); conditions: OD615, 48 h, at 10 µM, active compounds read high
[3] = doxorubicin toxicity protection in MRP-1 cells – H69AR cells, CellTiter-Glo, duplicate, MRP-1 activator project, pilot screen (AID 807;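 active = viability increase at or above a cutoff of the median across tested compounds plus 3 SD, cut at about 8.5% in these data, passing the limit was not always enough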;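 note: compound pretreatment 18-22 h then 72 h combined with doxorubicin; 0% = doxorubicin alone and 100% = vehicle without doxorubicin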); conditions: H69AR viability with doxorubicin, CellTiter-Glo luminescence; at 10 µM; active compounds read high
[4] = viability of HCT116 without oncogenic beta-catenin – human colon tumor cells, pilot screen (AID 823); conditions: HCT116 beta-catenin knockout viability, CellTiter-Glo, 60 h; at 10 µM; active compounds read low;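 note: 0% = wells killed by 20 µM Hyamine and 100% = untreated DMSO cell wells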
[5] = viability of PTEN-null HCT116 cells – cell-based, HCT116 clonal line, CellTiter-Glo, pilot screen (AID 824;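 active = viability at or below 27.92% in each of two runs, the all-compound median minus 4 SD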;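 note: 0% = 20 µM Hyamine control and 100% = vehicle cell control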); conditions: HCT116 PTEN-deleted viability, 60 h, at 10 µM, active compounds read low
[6] = RAM pathway blockade in budding yeast – dse1pr::URA3 reporter, 5-FOA selection, pilot screen (AID 869;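 active = inhibition over a set limit, the all-compound mean plus 3 SD, in both replicate runs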;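 note: 0% = DMSO wells with no growth and 100% = 10 µM 1-NA-PP1 with full growth; RAM network block rescues cells from 5-FOA so hits raise OD615 growth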); conditions: S. cerevisiae dse1pr::URA3 5-FOA growth, OD615, 2 d, at 10 µM, active compounds read high
[7] = RAM signaling pathway blockade in yeast – S. cerevisiae, Pdr1DBD-CYC8 efflux-inhibited sensitized strain, primary screen (AID 1298;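 active = RAM network inhibition above 8.4% in each of two replicates, 3 SD over the compound average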;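 note: 0% = DMSO untreated cells without growth and 100% = 10 µM 1-NA-PP1 full growth; higher means more yeast growth rescued from 5-FOA killing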); conditions: S. cerevisiae cbk1-as DSE1-URA3 strain, 5-FOA growth OD615, 2 d; at 50 µM; active compounds read high

c1ccc2sc(C3CCCNC3)nc2c1 (stereo not given)
inactive: growth inhibition [1] -10.6% | growth inhibition [2] -19.7% | viability increase [3] -1.16% | viability [4] 97.6% | viability [5] 97.4% | inhibition [6] 2.33% | RAM network inhibition [7] 0.56%

CCOC(=O)C1CCN(/C=C2/C(=O)NC(=O)N(c3ccc(OCC)cc3)C2=O)CC1
inactive: growth inhibition [1] -11.5% | growth inhibition [2] -20.2% | viability increase [3] 1.62% | viability [4] 98% | viability [5] 97.5% | inhibition [6] 1.87% | RAM network inhibition [7] 1.16%

O=C(Cc1ccccc1)Oc1cccc(N2C(=O)CCC2=O)c1
inactive: growth inhibition [1] -15.7% | growth inhibition [2] -12.2% | viability increase [3] -0.69% | viability [4] 101% | viability [5] 94.8% | inhibition [6] 1.23% | RAM network inhibition [7] 3.42%

O=c1cccc2n1CC1CC2CN(c2ncnc3c2cnn3-c2ccccc2)C1 (stereo not given)
inactive: growth inhibition [1] -14.6% | growth inhibition [2] -18.5% | viability increase [3] -1.4% | viability [4] 101% | viability [5] 101% | inhibition [6] 1.7% | RAM network inhibition [7] 1.58%

Cn1c(O)c(C=NCCc2c[nH]c3ccccc23)c(=O)n(C)c1=O
inactive: growth inhibition [1] -0.425% | growth inhibition [2] -3.75% | viability increase [3] -2.67% | viability [4] 101% | viability [5] 91.4% | inhibition [6] 1.54% | RAM network inhibition [7] -0.15%

CC(=O)c1cccc(NC2=NCC(C)S2)c1 (stereo not given)
inactive: growth inhibition [1] -9.46% | growth inhibition [2] -13.1% | viability increase [3] -0.51% | viability [4] 106% | viability [5] 93.9% | inhibition [6] 2.77% | RAM network inhibition [7] 2.41%

COc1ccc2[nH]c(C)c(CCN3CCC(=O)C(C)C3C)c2c1 (stereo not given)
inactive: growth inhibition [1] -4.37% | growth inhibition [2] -10.2% | viability increase [3] -2.73% | viability [4] 87.1% | viability [5] 93.1% | inhibition [6] 0.27% | RAM network inhibition [7] 3.24%

O=C1CC(=O)N(c2ccc(Cl)cc2Cl)C(=O)N1
inactive: growth inhibition [1] -10.7% | growth inhibition [2] 11.2% | viability increase [3] 0.06% | viability [4] 93.2% | viability [5] 91.2% | inhibition [6] 0.19% | RAM network inhibition [7] 1.94%

O=C(CN1CC(c2ccccc2)CC1=O)Nc1ccc(F)cc1 (stereo not given)
inactive: growth inhibition [1] -15.6% | growth inhibition [2] -4.88% | viability increase [3] -3.89% | viability [4] 101% | viability [5] 99.2% | inhibition [6] -0.44% | RAM network inhibition [7] 0.85%

C[C@H]1CCC[C@@H](O)CCC/C=C/c2cc(O)cc(O)c2C(=O)O1
inactive: growth inhibition [1] -5.6% | growth inhibition [2] -3.65% | viability increase [3] -7.59% | viability [4] 46.9% | viability [5] 44.9% | inhibition [6] 0.64% | RAM network inhibition [7] 1.97%

Nc1ccccc1C(=O)c1ccccc1
inactive: growth inhibition [1] -0.69% | growth inhibition [2] -1.46% | viability increase [3] -1.42% | viability [4] 90.9% | viability [5] 88.7% | inhibition [6] 0.55% | RAM network inhibition [7] 2.5%

COc1cc(CN2CC3CC(C2)c2cccc(=O)n2C3)cc(OC)c1OC (stereo not given)
inactive: growth inhibition [1] -11.8% | growth inhibition [2] -4.6% | viability increase [3] -2.25% | viability [4] 104% | viability [5] 109% | inhibition [6] 2.42% | RAM network inhibition [7] 0.85%

C=Cn1ccnc1P(=S)(c1nccn1C=C)C1CCCCC1
inactive: growth inhibition [1] 0.2% | growth inhibition [2] -2.3% | viability increase [3] -1.76% | viability [4] 92.3% | viability [5] 93.1% | inhibition [6] 0.82% | RAM network inhibition [7] 3.48%

c1cncc(C2CCCCN2Cc2ccc3c(c2)OCO3)c1 (stereo not given)
inactive: growth inhibition [1] -6.18% | growth inhibition [2] -13% | viability increase [3] -0.84% | viability [4] 95.2% | viability [5] 94.3% | inhibition [6] 2.12% | RAM network inhibition [7] 4.3%

CN1CCN(c2ncnc3ccc(Br)cc23)CC1
inactive: growth inhibition [1] -1.88% | growth inhibition [2] 5.46% | viability increase [3] -1.88% | viability [4] 94.2% | viability [5] 98.4% | inhibition [6] -0.575% | RAM network inhibition [7] 2.92%

CCOC(=O)N(CC)c1ccc(C(O)(C(=O)OCC)C(F)(F)F)cc1 (stereo not given)
inactive: growth inhibition [1] -2.74% | growth inhibition [2] -2.65% | viability increase [3] -0.35% | viability [4] 92.5% | viability [5] 95.3% | inhibition [6] 0.745% | RAM network inhibition [7] 0.46%

Cc1ccc2cccc(OC(=O)N(C)c3ccccc3)c2n1
inactive: growth inhibition [1] -4.06% | growth inhibition [2] -4.96% | viability increase [3] -0.64% | viability [4] 95.5% | viability [5] 87.5% | inhibition [6] 1.67% | RAM network inhibition [7] 1.8%

CC1(C)C(c2ccccc2)=NC(c2cccnc2)=[N+]1[O-]
inactive: growth inhibition [1] -4.62% | growth inhibition [2] -3.12% | viability increase [3] 1.13% | viability [4] 98.7% | viability [5] 89.4% | inhibition [6] -0.02% | RAM network inhibition [7] -0.36%

O=C(c1ccccc1)c1cn(CC(=O)N2CCCC2)c2ccccc12
inactive: growth inhibition [1] -15.1% | growth inhibition [2] -16.4% | viability increase [3] -1.14% | viability [4] 102% | viability [5] 92% | inhibition [6] 3.23% | RAM network inhibition [7] 4.67%

OC12CCCCC1C(c1ccccc1)NCC2 (stereo not given)
inactive: growth inhibition [1] -3.8% | growth inhibition [2] -17.1% | viability increase [3] -2.28% | viability [4] 102% | viability [5] 102% | inhibition [6] 3.24% | RAM network inhibition [7] 3.17%
